Only some compounds are listed: those with a hit (about 13% of all), similar ones and a draw of the others.
A350 fluor: qHTS Assay for Spectroscopic Profiling in A350 Spectral Region; max dye-equivalent concentration, M; Compound autofluorescence, 340/450 nm, Alexa 350 dye-equivalents; active compounds read high; 59,000 tested, 11% active; in the data active means max dye-equivalent concentration above about 10 nM; inconclusive means mostly about 1.1 nM to 9.6 nM
4MU fluor: qHTS Assay for Spectroscopic Profiling in 4-MU Spectral Region. compound autofluorescence, 340/450 nm, 4-MU equivalents; active compounds read high. max dye-equivalent concentration, M. 59,000 tested, 11% active; in the data active means max dye-equivalent concentration above about 10 nM; inconclusive means mostly about 1.1 nM to 9.6 nM
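Compounds in 100 mM Tris, pH 8.0, incubated 15 min at room temperature, then fluorescence read at 340 nm excitation/450 nm emission. Signal converted to 4-MU dye-equivalent concentration using an on-plate six-point 4-MU standard curve.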
AID923: qHTS Assay for Allosteric/Competitive Inhibitors of Caspase-1: Spectroscopic Profiling in AFC Spectral Region; compound fluorescence, AFC spectral region (405/520 nm); Potency, µM (doses to about 57.5 µM), inactives show at the top dose fluorescence increase, usual class: activators; 75,000 tested, 1.1% active; further: potency means the concentration at half of the fitted maximal effect; 0% is about no effect
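Baseline compound fluorescence (AFC region, 405 nm ex/520 nm em) taken from the intercept of kinetic reads with 50 nM caspase-1 and 5 uM Ac-WEHD-AFC; normalized to an on-plate AFC standard curve; compounds titrated up to 57 uM.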
HADH2 inhib: qHTS Assay for Inhibitors of HADH2 (Hydroxyacyl-Coenzyme A Dehydrogenase, Type II); 3-hydroxyacyl-CoA dehydrogenase type-2 (Homo sapiens), Q99714; recombinant HADH2, NADH fluorescence, beta-hydroxybutyryl-CoA; Potency, µM (series often up to 57.1 µM), for inactives: top-dose activity change, negative = inhibition, usual class: inhibitors; 73,000 tested, 3.4% active; AID 886, 2007; further: potency means the concentration at half of the fitted maximal effect; on the % scale 0 is the no-effect control and ±100 the full control effect; nearly all actives have a fitted effect of over 60% in size
Target sequence (Q99714 whole entry, looked up, one chain of several): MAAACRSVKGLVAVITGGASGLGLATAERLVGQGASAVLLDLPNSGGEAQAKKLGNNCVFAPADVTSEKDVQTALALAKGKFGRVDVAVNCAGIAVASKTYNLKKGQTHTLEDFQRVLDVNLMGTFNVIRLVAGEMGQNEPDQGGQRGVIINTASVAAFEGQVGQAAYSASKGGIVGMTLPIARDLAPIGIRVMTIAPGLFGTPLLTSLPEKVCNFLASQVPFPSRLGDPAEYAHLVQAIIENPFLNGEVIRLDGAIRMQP
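20 nM HADH2 + cpd, 15 min RT; add 1 mM NAD+/90 uM beta-hydroxybutyryl-CoA; kinetic fluorescence 360/450 nm, 4 min. Tris-HCl pH 9.0, 0.01% Tween-20.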
HSD17B inhib: qHTS Assay for Inhibitors of HSD17B4, hydroxysteroid (17-beta) dehydrogenase 4; 3-hydroxyacyl-CoA dehydrogenase type-2 (Homo sapiens), Q99714; recombinant HSD17B10, NADH fluorescence kinetic; Potency, µM (top dose mostly 57.1 µM), inactives show at the highest dose activity change, negative = inhibition, usual class: inhibitors; 75,000 tested, 7.6% active; AID 893, 2007;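 further: the protocol describes HADH2 (HSD17B10) and not the HSD17B4 of the title; potency means the concentration at half of the fitted maximal effect; on the % scale 0 is the no-effect control and ±100 the full control effect; nearly all actives have a fitted effect of over 70% in size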
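Enzyme plus compound, 15 min room temperature; substrate mix added (NAD+ 1 mM, beta-hydroxybutyryl-CoA 90 uM final); plates read kinetically for NADH fluorescence. HADH2 was His-tagged, E. coli-derived, 20 nM.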
* = called active by the depositor; i = inactive; ? = inconclusive; . = not tested or not shown; [ ] = remark or other dose. Unless noted, the call rests on the fitted dose curve; in most records, active means well fitted curve in the direction sought with a large enough effect; inconclusive means small, poorly fitted or top-dose-only effect, or another doubt; inactive means no such curve, though single readings can be large; an effect the other way counts as inactive or inconclusive.

SMILES | A350 fluor | 4MU fluor | AID923 | HADH2 inhib | HSD17B inhib
CC(C)CCCC(C)C1CCC2C3CC(=O)[C@H]4CC(O)CC[C@]4(C)C3CC[C@@]12C (stereo partly drawn) | . | . | -5% | . | -2%
CC(=O)Nc1ccc(S(=O)(=O)Nc2cccc(N(C)S(C)(=O)=O)c2)cc1 | 9.5e-08M* | 8e-08M* | -1% | -10% | -14%
COc1cc2c(cc1OC)C(C(=O)O)C(c1cc(Br)c(O)c(OC)c1)N(C)C2=O (stereo not drawn) | i | i | 0% | -17% | -6%
Cc1oc(C)c(C(N)=O)c1C(N)=O | 4.1e-08M* | 4.6e-08M* | -1% | 0% | -12%
COc1ccc(C2C(C(=O)NC(C)C)c3ccccc3C(=O)N2C)cc1OC (stereo not drawn) | 7.2e-08M* | 7.7e-08M* | 0% | -14% | 25µM*
CC(C)=CCC/C(C)=C/CO/N=C1/C[C@@H](O)[C@@H](O)[C@@H]2[C@H]3C(=O)N(c4ccc(F)cc4F)C(=O)[C@@H]3CC[C@H]12 | . | . | 0%[11.5 µM] | 7%[11.4 µM] | -3%[11.4 µM]
Cc1cc2n(n1)C(c1sccc1C)Nc1c(C)cccc1-2 (stereo not drawn) | 2.4e-08M* | 1.8e-08M* | 0% | -2% | 20µM*
CC1(C)NC(=O)N(CC(O)COC2CCCCC2)C1=O (stereo not drawn) | i | i | 1% | -4% | 3%
CCOC(=O)Cn1c(CCC(=O)O)ccc1-c1ccc(F)cc1 | . | . | 0% | 57% | 25µM*
Cc1ccc(C(C)(C)C)cc1 | . | . | 0% | -4% | 3%
Nc1nc(SCc2ccccc2[N+](=O)[O-])c2[nH]cnc2n1 | i | i | 0%[11.5 µM] | -2%[11.4 µM] | 4%[11.4 µM]
COc1ccc(OC)c2c(C)cc(NCCN3CCOCC3)nc12 | . | . | 3% | ? | 25µM*
Cn1cccc1C(=O)N1CCC[C@@]2(CCN(Cc3ccccc3)C2)C1 | i | i | -2% | -1% | 0%
C[C@@H](C(=O)Nc1ccc2ccccc2c1)[C@H]1C[C@]1(C)[C@H](NC(=O)Oc1ccc(F)cc1)c1ccccc1 | . | . | 1% | 6% | 9%
COCC(=O)N1CCC2(CCCN(c3ccc(-c4ccccc4)cc3)C2)CC1 | i | i | 2% | 5% | 25µM*
CSc1nc2cc(S(=O)(=O)N3CCOCC3)ccc2s1 | ? | ? | 1% | 1% | 0%
COc1ccccc1-c1cc(=O)c2cc(O)ccc2o1 | i | i | -1% | -2% | 4%
CC(N)=NCCCC[C@H](N)C(=O)O | i | i | 1% | 10% | 22%
O=C1CCCc2nc(N3CCN(Cc4ccccc4)CC3)ncc21 | i | i | -1% | -2% | -5%
CC(C)(C)c1ccc(-c2nc(C#N)c(NCc3ccncc3)o2)cc1 | i | i | 3% | ? | 25µM*
CCCc1cc(C(=O)Nc2sc(C)c(C)c2C(=O)OCC)no1 | . | . | -1% | ? | 32µM*
O=S(=O)(c1ccc(OCC(O)CN2CCN(c3ccccc3)CC2)cc1)N1CCOCC1 (stereo not drawn) | i | i | 0% | 9% | -4%
O=C1c2oc3ccccc3c(=O)c2C(c2ccc(Br)cc2)N1c1ncccn1 (stereo not drawn) | 1.3e-08M* | ? | -1% | 0% | 6%
CN(C)CCCSc1ccccc1NC(=O)/C=C\c1ccccc1 | . | . | -2% | 6% | -4%
CCC1=C2CC[C@H]3C(=O)NC(=O)[C@H]3[C@H]2[C@@]2(C)C(=NCC3CC3)OC(=O)N2C1=O | . | . | 1% | . | -13%
